# In the supplement of paper PMC8728848:
# This excerpt belongs to a sample that is enriched for the strongest signals.
# Key:
# Test in all cases: glycan array binding signal (z-score within array); higher = stronger binding
# Details in all cases: glycan notation: IUPAC condensed, linker removed
# Fuc(a1-2)Gal(b1-3)GalNAc = target: Fuc(a1-2)Gal(b1-3)GalNAc
# In short: (§1)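 From the Consortium for Functional Glycomics database, 3228 arrays were curated, keeping only those whose protein sequence was available. Binding is given as a within-array Z-score averaged across arrays sharing a protein sequence and across linkers. Negative Z-scores can be read as non-binding.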
# [1] = target: Fuc(a1-2)Gal(b1-3)GalNAc(a1-3)[Fuc(a1-2)]Gal(b1-4)GlcNAc
# In short: as §1
# [2] = target: Fuc(a1-2)Gal(b1-3)GalNAc(b1-3)Gal(a1-4)Gal(b1-4)Glc
# In short: as §1
# [3] = target: Fuc(a1-2)Gal(b1-3)GlcNAc(b1-2)Man(a1-3)[Fuc(a1-2)Gal(b1-3)GlcNAc(b1-2)Man(a1-6)]Man(b1-4)GlcNAc(b1-4)GlcNAc
# In short: as §1
# [4] = target: Fuc(a1-2)Gal(b1-3)GlcNAc(b1-3)Gal(b1-4)Glc
# In short: as §1
# [5] = target: Fuc(a1-2)Gal(b1-3)GlcNAc(b1-3)GalNAc
# In short: as §1
# [6] = target: Fuc(a1-2)Gal(b1-3)[Fuc(a1-4)]GlcNAc(b1-2)Man(a1-3)[Fuc(a1-2)Gal(b1-3)[Fuc(a1-4)]GlcNAc(b1-2)Man(a1-3)]Man(b1-4)GlcNAc(b1-4)GlcNAc
# In short: as §1
# [7] = target: Fuc(a1-2)Gal(b1-4)[Fuc(a1-3)]GlcNAc(b1-2)[Fuc(a1-2)Gal(b1-4)[Fuc(a1-3)]GlcNAc(b1-4)]Man(a1-3)[Fuc(a1-2)Gal(b1-4)[Fuc(a1-3)]GlcNAc(b1-2)Man(a1-6)]Man(b1-4)GlcNAc(b1-4)GlcNAc
# In short: as §1
# Fuc(a1-2)Gal6S(b1-4)Glc = target: Fuc(a1-2)Gal6S(b1-4)Glc
# In short: as §1
# [8] = target: Fuc(a1-2)Gal6S(b1-4)Glc6S
# In short: as §1
# [9] = target: Fuc(a1-2)[Gal(a1-3)]Gal(b1-3)GalNAc(b1-3)Gal(a1-4)Gal(b1-4)Glc
# In short: as §1
# [10] = target: Fuc(a1-2)[Gal(a1-3)]Gal(b1-4)GlcNAc(b1-2)Man(a1-3)[Fuc(a1-2)[Gal(a1-3)]Gal(b1-4)GlcNAc(b1-2)Man(a1-6)]Man(b1-4)GlcNAc(b1-4)GlcNAc
# In short: as §1
# [11] = target: Fuc(a1-2)[GalNAc(a1-3)]Gal(b1-3)GlcNAc(b1-6)GalNAc
# In short: as §1
# [12] = target: Fuc(a1-2)[GalNAc(a1-3)]Gal(b1-4)GlcNAc(b1-3)Gal(b1-4)GlcNAc
# In short: as §1
# [13] = target: Fuc(a1-2)[GalNAc(a1-3)]Gal(b1-4)GlcNAc(b1-3)Gal(b1-4)GlcNAc(b1-3)Gal(b1-4)GlcNAc
# In short: as §1
# [14] = target: Fuc(a1-2)[GalNAc(a1-3)]Gal(b1-4)GlcNAc(b1-6)GalNAc
# In short: as §1
# [15] = target: Fuc(a1-2)[GalNAc(a1-3)]Gal(b1-4)[Fuc(a1-3)]GlcNAc
# In short: as §1
# Fuc(a1-3)GlcNAc = target: Fuc(a1-3)GlcNAc
# In short: as §1
# Gal(a1-3)Gal(b1-3)GlcNAc = target: Gal(a1-3)Gal(b1-3)GlcNAc
# In short: as §1
# [16] = target: Gal(a1-3)Gal(b1-3)GlcNAc(b1-6)GalNAc
# In short: as §1
# Gal(a1-3)Gal(b1-4)GlcNAc = target: Gal(a1-3)Gal(b1-4)GlcNAc
# In short: as §1
# Gal(b1-2)Gal = target: Gal(b1-2)Gal
# In short: as §1
# [17] = target: Gal(b1-3)GalNAc(a1-3)[Fuc(a1-2)]Gal(b1-4)GlcNAc
# In short: as §1
# [18] = target: Gal(b1-3)GlcNAc(b1-3)Gal(b1-4)GlcNAc
# In short: as §1
# [19] = target: Gal(b1-3)GlcNAc(b1-6)GalNAc
# In short: as §1
# Gal(b1-3)GlcNAc6S = target: Gal(b1-3)GlcNAc6S
# In short: as §1
# [20] = target: Gal(b1-3)[Fuc(a1-4)]GlcNAc(b1-2)Man
# In short: as §1
# [21] = target: Gal(b1-3)[Fuc(a1-4)]GlcNAc(b1-2)Man(a1-3)[Gal(b1-3)[Fuc(a1-4)]GlcNAc(b1-2)Man(a1-6)]Man(b1-4)GlcNAc(b1-4)[Fuc(a1-6)]GlcNAc
# In short: as §1
# [22] = target: Gal(b1-3)[GlcNAc(b1-6)]GalNAc
# In short: as §1
# [23] = target: Gal(b1-4)GlcNAc(b1-2)[Gal(b1-4)GlcNAc(b1-6)]Man(a1-6)[Gal(b1-4)GlcNAc(b1-2)Man(a1-3)]Man(b1-4)GlcNAc(b1-4)[Fuc(a1-6)]GlcNAc
# In short: as §1
binder,measurement,setting,value
"Clec12b (Mus musculus), Q149M0 (protein) MSDEVTYATLMLQDSARVRGNQDGNNLRKEGHPAQSSLWRGAALSLMTLCLVLVTGLVTLATMFLQVSNDINSDSEKLSQLQKSIHPQQDNLSESLNSSRKSLTEESLQSQISALLERQEQMATKLCKEFLIHASDHKCNPCPKTWQWYGNSCYYFSINEEKSWSDSRKDCIDKNATLVKIDSTEERDLLQSQLSLTFSFFWLGLSWNSSGRNWLWEDGSFPPPTLFSDKELASFNGSRDCAYFERGNIYASRCSAEIPWICEKTASLVKTEDLD",glycan array binding signal (z-score),Fuc(a1-2)Gal(b1-3)GalNAc,-0.451
same,glycan array binding signal (z-score),[1],0.211
same,glycan array binding signal (z-score),[2],-0.395
same,glycan array binding signal (z-score),[3],2.66
same,glycan array binding signal (z-score),[4],3.25
same,glycan array binding signal (z-score),[5],-0.484
same,glycan array binding signal (z-score),[6],2.58
same,glycan array binding signal (z-score),[7],2.82
same,glycan array binding signal (z-score),Fuc(a1-2)Gal6S(b1-4)Glc,0.808
same,glycan array binding signal (z-score),[8],-0.568
same,glycan array binding signal (z-score),[9],-0.052
same,glycan array binding signal (z-score),[10],0.853
same,glycan array binding signal (z-score),[11],4.57
same,glycan array binding signal (z-score),[12],-0.749
same,glycan array binding signal (z-score),[13],-0.115
same,glycan array binding signal (z-score),[14],0.308
same,glycan array binding signal (z-score),[15],-0.288
same,glycan array binding signal (z-score),Fuc(a1-3)GlcNAc,-0.323
same,glycan array binding signal (z-score),Gal(a1-3)Gal(b1-3)GlcNAc,5.35
same,glycan array binding signal (z-score),[16],-0.324
same,glycan array binding signal (z-score),Gal(a1-3)Gal(b1-4)GlcNAc,0.53
same,glycan array binding signal (z-score),Gal(b1-2)Gal,2.74
same,glycan array binding signal (z-score),[17],-0.587
same,glycan array binding signal (z-score),[18],-0.41
same,glycan array binding signal (z-score),[19],-0.588
same,glycan array binding signal (z-score),Gal(b1-3)GlcNAc6S,0.486
same,glycan array binding signal (z-score),[20],0.927
same,glycan array binding signal (z-score),[21],3.71
same,glycan array binding signal (z-score),[22],-0.137
same,glycan array binding signal (z-score),[23],0.226
